The source made the active and inactive calls. How the source made its calls: active means hit-call score of the fitted dose curve at least 0.9, where 1 is the maximum; inactive means score below 0.9.
These compounds were tested on Transforming Growth Factor (TGFB1), TGFB1 (gene 7040) (assay: LTEA_HepaRG_TGFB1: Life Technologies and Expression Analysis (LTEA) Assay for Transforming Growth Factor (TGFB1) Transporter using HepaRG (AID 2283533)). Conditions: mRNA level, 48 h; actives raise or lower the signal.
Procedure: LTEA_HepaRG is a cell based, multiplexed-readout assay that uses HepaRG, a human liver cell line, with measurements taken at 48 hours after chemical dosing on a 96-well plate.LTEA_HepaRG_TGFB1 is one of 102 assay component(s) measured in the LTEA HepaRG cell culture assay. It is a marker of Cell proliferation, survival, death.Data from the assay component LTEA_HepaRG_TGFB1 was analyzed into 1 endpoint. This assay endpoint, LTEA_HepaRG_TGFB1, was analyzed with bidirectional fitting relative to DMSO as the negative control and baseline of activity. Using a type of inducible reporter, measures of mRNA induction for gain or loss-of-signal activity can be used to understand regulation of transcription factor activity. To generalize the intended target to other relatable targets, this assay endpoint is annotated to the growth factor intended target family, where the subfamily is transforming growth factor beta.
A total of 1060 chemcials from the ToxCast library were tested in eight-point concentration-response experiments. Cell culture and cytotoxicity assays were conducted at Thermo Fisher Scientific's Custom Services facility (Madison, WI). A single lot of human HepaRG cells (Thermo Fisher Scientific, Frederick, MD) was used for the cell culture experiments. 96-well format collagen type I coated plates of human HepaRG cells were prepared using established methods. Briefly, cryopreserved HepaRG cells were thawed, plated at a density of approximately 100,000 cells/well in HepaRG Thaw, Plate, and General Purpose media (HPRG770, Thermo Fisher Scientific), and incubated for 48 hours. 0.5% DMSO was selected as vehicle control to balance the requisite need of DMSO in HepaRG cultures to maintain differentiation (for example, baseline metabolism, proportions of hepatocytes vs. cholangiocytes), while enabling further hepatic receptor pathway activation (for example, PXR and CAR) in response to chemical exposure. 48 hours after plating, the culture medium was replaced with HepaRG Serum-Free Incudtion Media. Cells were exposed to each test chemical in duplicate and maintained in CO2 incubators for another 48 hours. Chemical plates were thawed to room temperature and 200x concentrations of treatment groups were prepared. 8-point conentration-reponse curves were made with the highest exposure at 100 uM, followed by half-log dilutions, all in 0.5% DMSO. Each test plate contained variouse controls, induction positive controls (1mM phenobarbital), cytotoxicity positive controls ([…] aflatoxin B1), vehicle controls (0.5% DMSO), and total lysis controls (0.5% DMSO). Cell morphology images were taken using an Essen IncuCyte FLR automated microscope, with six 96-well plates imaged in about 24 minutes. Images were captured and exported and JPEG files. Spent culture media was transfered to black-well plates for the LDH assay, and remaining media was sorted at -80 C for later use. Cells were treated with RLT buffer and frozen until shipped for gene expression analysis. Total RNA was isolated from the cell suspension in 75 uL of Buffer RLT (Qiagen, Germantown, MD 20874) by Quintiles/Expression Analysis (Durham, NC) using a custom isolation procedure. Total RNA from each plate well was transferred to a preamplification plate. Fluidigm's 96.96 Dynamic ArrayTM (Fluidigm, Amsterdam, the Netherlands) technology was used for gene expression analyses by quantitative reverse transcription polymerase chain reaction (qRT-PCR, performed by Quintiles/Expression Analysis, Durham, NC)89. Standard TaqManTM Assays (Applied Biosystems/ThermoFisher Scientific, Foster City, CA) were used to assess the expression of 93 genes selected based on their selectivity and sensitivity to important hepatic receptors known to be modulated by environmental chemicals; importance in human hepatocyte functionality; and hepatotoxicity. […]
`OCCC(F)(F)C(F)(F)C(F)(F)C(F)(F)C(F)(F)C(F)(F)F` was tested, and the outcome was “inactive”. In the case of `CCCCCCC(=O)O`, the outcome is reported as “inactive”. For `C#C[C@]1(O)CC[C@H]2[C@@H]3CCC4=CC(=O)CC[C@@H]4[C@H]3CC[C@@]21C`, the outcome was “inactive”. For `C[C@@H]1C[C@H]2[C@@H]3CCC4=CC(=O)C=C[C@]4(C)[C@@]3(F)[C@@H](O)C[C@]2(C)[C@@]1(O)C(=O)COP(=O)(O)O`, the outcome was “inactive”. With `CCCCCCCCCCCCCCCS(=O)(=O)Oc1ccccc1` the outcome was “inactive”. `Oc1cc2ccccc2c2ccccc12` was tested, and the outcome was “inactive”. For `O=C(O)Cc1cc(I)c(Oc2cc(I)c(O)c(I)c2)c(I)c1`, the AC50 was 56.4 µM (active). For `COCC(C)O` (stereo not given), the outcome was “inactive”. `CCc1nn(C2CCCCC2)c2cc(C3(C#N)CCC(C(=O)O)CC3)ccc12` (stereo not given) was tested, and the AC50 was 33.2 µM (active). With `Cc1cc(C)c(O)c(C)c1` the outcome was “inactive”. `COCC(C)OCC(C)O` (stereo not given) was tested, and the outcome was “inactive”. In the case of `CCOC(=O)CC(O)(CC(=O)OCC)C(=O)OCC`, the outcome is reported as “inactive”. For `CN(C)C=O`, the outcome was “inactive”. In the case of `CCCCCCCCCCCCc1ccccc1S(=O)(=O)O`, the outcome is reported as “inactive”. With `CN1CCN(c2ccccc2/C=C2\SCCN(c3ccc(Cl)c(Cl)c3)C2=O)CC1` the AC50 was 93.4 µM (active). With `CC(C)(C)c1cccc(C(C)(C)C)c1O` the outcome was “inactive”. In the case of `CCCOc1sc(C(=O)N2CCC(c3cc(CN)ccc3F)CC2)c(C)c1Br`, the outcome is reported as “inactive”. With `CC(=O)NC1(c2cccc(F)c2)CCN(CC[C@@]2(c3ccc(Cl)c(Cl)c3)CN(c3ccccc3)C(=O)CO2)CC1` the outcome was “inactive”. In the case of `CC1=C(/C=C/C(C)=C/C=C/C(C)=C/C(=O)O)C(C)(C)CCC1`, the outcome is reported as “inactive”. With `CC[C@H](C)[C@@H](C(=O)O)n1sc2ccccc2c1=O` the outcome was “inactive”. For `C=C(C)C(=O)OCCC(F)(F)C(F)(F)C(F)(F)C(F)(F)C(F)(F)C(F)(F)F`, the outcome was “inactive”. For `CCCCCCCCOC(=O)CCCCCCCCC(=O)OCCCCCCCC`, the outcome was “inactive”. With `CCCCCCCC(=O)O` the outcome was “inactive”. With `OC1CCC(C2CCCCC2)CC1` (stereo not given) the outcome was “inactive”. `O=C(O)c1ccccc1C(c1ccc(O)cc1)c1ccc(O)cc1` was tested, and the outcome was “inactive”. `ClC1=C(Cl)C(Cl)(Cl)C(Cl)=C1Cl` was tested, and the outcome was “inactive”. In the case of `c1ccc2c(c1)ccc1ccccc12`, the outcome is reported as “inactive”. For `c1ccc2cc3c(ccc4ccccc43)cc2c1`, the outcome was “inactive”. `CC(C)(C)CC(C)(C)c1ccc(O)c(-n2nc3ccccc3n2)c1` was tested, and the outcome was “inactive”. With `N#C[C@@H]1CC(F)(F)CN1C(=O)CNC1CC2CCC(C1)N2c1ncccn1` (stereo not given in full) the outcome was “inactive”. With `CCCCC(CC)COC(=O)CCCCC(=O)OCC(CC)CCCC` (stereo not given) the outcome was “inactive”. In the case of `O=c1c(-c2ccc(O)cc2)coc2cc(O)ccc12`, the outcome is reported as “inactive”. With `NC(=O)N(O)[C@@H]1C=C[C@H](Oc2cccc(Oc3ccc(F)cc3)c2)C1` the AC50 was 72.4 µM (active). For `NC(=O)N1C(=O)C(C(=O)c2cc(Cl)cs2)c2cc(F)c(Cl)cc21` (stereo not given), the outcome was “inactive”. With `Cc1cc(CCN2CCN(c3nsc4ccccc34)CC2)cc2c1NC(=O)CC2(C)C` the AC50 was 35.4 µM (active). With `Nc1cccc2c(N)cccc12` the outcome was “inactive”. `CC(C)CCCCCCOC(=O)CCCCC(=O)OCCCCCCC(C)C` was tested, and the outcome was “inactive”. For `CC#C[C@]1(O)CC[C@H]2[C@@H]3CCC4=CC(=O)CCC4=C3[C@@H](c3ccc(N(C)C)cc3)C[C@@]21C`, the AC50 was 3.49 µM (active). With `CCCCCCCCC(=O)O` the outcome was “inactive”. With `CN1CCC[C@H]1c1cccnc1` the outcome was “inactive”.

Source: PubChem BioAssay (EPA / NIEHS)
